Values joined by “and” are separate entries in the source; they are usually repeats but may differ in a detail not shown here. Equal values may be shown once. Active and inactive are the calls of the source.
Key:
[1] = compounds binding Alexa647 anti-His antibody – biochemical, small-molecule microarray, 635 nm fluorescence, artefact control for SMM control protein annotation, primary screen (AID 1128); conditions: higher = more signal;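 also: score merges feature fluorescence with signal-to-noise for each printed compound spot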
[2] = system: Human papillomavirus type 1a E7 protein (residues 1-88); test: HPV1a E7 small-molecule binders, primary screen, biochemical, small-molecule microarray, residues 1-88, 635 nm (AID 1129); conditions: small-molecule microarray binding, fluorescence 635 nm; higher = more signal
[3] = target: Focal adhesion kinase 1 (Homo sapiens) (UniProt Q05397); test: PTK2 protein binding on printed compound slides – biochemical, small-molecule microarray, 635/667 nm fluorescence, BSA, DTT, primary screen (AID 1130); conditions: 635 nm fluorescence, higher = more signal;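 also: composite of spot emission at 667 nm and signal to noise over triplicate slides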
Focal adhesion kinase 1 (Homo sapiens), sequence (Q05397 whole entry, looked up): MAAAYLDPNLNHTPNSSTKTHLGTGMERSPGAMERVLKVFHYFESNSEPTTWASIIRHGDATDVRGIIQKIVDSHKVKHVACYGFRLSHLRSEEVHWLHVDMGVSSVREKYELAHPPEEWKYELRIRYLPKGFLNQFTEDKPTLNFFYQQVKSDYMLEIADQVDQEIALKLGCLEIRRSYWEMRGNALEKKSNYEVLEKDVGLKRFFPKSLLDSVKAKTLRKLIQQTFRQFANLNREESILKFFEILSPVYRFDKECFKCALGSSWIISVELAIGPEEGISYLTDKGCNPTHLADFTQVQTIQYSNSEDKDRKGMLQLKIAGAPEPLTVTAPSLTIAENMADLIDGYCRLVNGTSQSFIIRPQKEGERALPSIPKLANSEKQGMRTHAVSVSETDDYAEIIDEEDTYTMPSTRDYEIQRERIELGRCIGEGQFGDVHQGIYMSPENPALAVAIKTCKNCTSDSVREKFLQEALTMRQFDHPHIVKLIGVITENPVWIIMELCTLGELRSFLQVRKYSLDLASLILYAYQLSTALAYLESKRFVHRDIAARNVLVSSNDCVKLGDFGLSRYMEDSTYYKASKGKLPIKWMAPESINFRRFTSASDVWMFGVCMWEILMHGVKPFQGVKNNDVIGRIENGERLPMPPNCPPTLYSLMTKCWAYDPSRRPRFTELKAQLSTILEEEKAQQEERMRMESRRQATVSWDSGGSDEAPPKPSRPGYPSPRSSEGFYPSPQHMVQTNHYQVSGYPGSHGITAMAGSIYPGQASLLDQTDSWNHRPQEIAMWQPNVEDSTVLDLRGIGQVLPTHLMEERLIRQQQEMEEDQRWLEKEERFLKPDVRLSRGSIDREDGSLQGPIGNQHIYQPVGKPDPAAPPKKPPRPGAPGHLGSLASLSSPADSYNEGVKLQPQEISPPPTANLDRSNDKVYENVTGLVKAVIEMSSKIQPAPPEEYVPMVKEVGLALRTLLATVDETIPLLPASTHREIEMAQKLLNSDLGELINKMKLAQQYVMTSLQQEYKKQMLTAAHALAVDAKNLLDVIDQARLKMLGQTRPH

[4] = system: Fibrinogen (Alexa647-labelled); test: Alexa647-fibrinogen binding to printed small molecules – biochemical, small-molecule microarray, 635/667 nm fluorescence, artefact control for SMM control-protein annotation, profiling panel (AID 1131); conditions: fibrinogen-A647 binding fluorescence, higher = more signal;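 also: z-score merges 667 nm fluorescence with per-spot signal-to-noise over triplicate slides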
[5] = target: Follistatin (Homo sapiens) (UniProt P19883); test: FST protein binding to printed compounds – biochemical, small-molecule microarray, 635/667 nm fluorescence, primary screen (AID 1132); conditions: 635 nm fluorescence, higher = more signal
Follistatin (Homo sapiens), sequence (P19883 whole entry, looked up): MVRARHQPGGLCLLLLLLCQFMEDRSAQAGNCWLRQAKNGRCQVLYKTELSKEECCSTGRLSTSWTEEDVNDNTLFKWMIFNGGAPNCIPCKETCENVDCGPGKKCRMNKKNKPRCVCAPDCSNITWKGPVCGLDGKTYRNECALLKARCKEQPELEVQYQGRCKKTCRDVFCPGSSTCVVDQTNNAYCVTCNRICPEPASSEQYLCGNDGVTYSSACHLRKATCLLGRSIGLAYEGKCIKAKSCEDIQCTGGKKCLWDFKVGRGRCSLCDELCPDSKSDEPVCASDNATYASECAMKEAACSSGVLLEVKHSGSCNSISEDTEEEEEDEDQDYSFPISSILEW

[6] = target: Fibroblast growth factor 2 (Homo sapiens) (UniProt P09038); test: basic fibroblast growth factor binding to printed compounds – biochemical, small-molecule microarray, 635/667 nm fluorescence, primary screen (AID 1133); conditions: FGF2, fluorescence 635/667, higher = more signal
Fibroblast growth factor 2 (Homo sapiens), sequence (P09038 whole entry, looked up): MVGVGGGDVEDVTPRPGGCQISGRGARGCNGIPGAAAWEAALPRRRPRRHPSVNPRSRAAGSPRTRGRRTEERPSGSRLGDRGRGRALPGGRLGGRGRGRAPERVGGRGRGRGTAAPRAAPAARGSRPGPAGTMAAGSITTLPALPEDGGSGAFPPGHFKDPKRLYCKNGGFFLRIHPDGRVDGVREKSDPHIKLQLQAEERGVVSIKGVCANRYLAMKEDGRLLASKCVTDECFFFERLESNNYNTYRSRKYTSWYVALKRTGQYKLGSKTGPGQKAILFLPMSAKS

[7] = JC-1 mitochondrial potential readout, lung cancer cells – cell-based, A549, JC-1 fluorescence, basal, 24 h, 100 nL, profiling panel (AID 1138); conditions: higher = more signal;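 also: A549 lung adenocarcinoma cells under basal conditions with no added stimulus; test concentration not given here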
[8] = system: Lefty1; test: Lefty1 protein binding to printed compounds – biochemical, small-molecule microarray, 635/667 nm fluorescence, primary screen (AID 1139); conditions: fluorescence 635/667, higher = more signal
[9] = system: wheat germ agglutinin (Triticum aestivum), Alexa647-labelled; test: Alexa647-WGA lectin binding to printed small molecules – biochemical, small-molecule microarray, 635/667 nm fluorescence, artefact control for SMM control-protein annotation, profiling panel (AID 1140); conditions: WGA-A647 binding, 635 nm fluorescence, higher = more signal;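 also: score merges 667 nm feature emission with signal to noise over triplicate slides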
[10] = target: Luciferin 4-monooxygenase (Photinus pyralis) (UniProt P08659); test: inhibition of purified Photinus pyralis luciferase – biochemical, luminescence, purified enzyme, 2006 set, primary screen (AID 1141); conditions: purified firefly luciferase, SteadyGlo luminescence, 30 min; higher = more signal, called active from +8 up or from −8 down;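 also: cell-free assay with purified firefly luciferase at 100 ng per well in PBS; test concentration not given here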
Luciferin 4-monooxygenase (Photinus pyralis), sequence (P08659 whole entry, looked up): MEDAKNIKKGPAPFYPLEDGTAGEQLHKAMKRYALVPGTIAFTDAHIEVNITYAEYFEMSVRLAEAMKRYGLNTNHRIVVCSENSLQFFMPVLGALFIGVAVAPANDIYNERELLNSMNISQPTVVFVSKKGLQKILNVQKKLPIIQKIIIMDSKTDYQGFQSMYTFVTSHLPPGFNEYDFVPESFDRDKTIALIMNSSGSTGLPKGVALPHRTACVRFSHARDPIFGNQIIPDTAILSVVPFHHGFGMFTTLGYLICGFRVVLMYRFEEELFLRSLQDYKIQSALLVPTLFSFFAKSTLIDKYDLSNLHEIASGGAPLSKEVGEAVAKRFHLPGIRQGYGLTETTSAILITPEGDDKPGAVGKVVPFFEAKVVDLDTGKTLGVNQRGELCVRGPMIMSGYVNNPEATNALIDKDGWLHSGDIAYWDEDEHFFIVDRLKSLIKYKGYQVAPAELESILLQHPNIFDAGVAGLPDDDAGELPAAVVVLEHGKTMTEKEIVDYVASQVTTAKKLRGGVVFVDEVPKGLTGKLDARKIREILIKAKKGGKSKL

SMILES | composite z-score [1] | composite z-score [2] | composite z-score [3] | composite z-score [4] | composite z-score [5] | composite z-score [6] | z-score [7] | composite z-score [8] | composite z-score [9] | z-score [10]
C=C[C@@H](OC)[C@H](O)c1ccc(O)c(F)c1 | -0.709 and -0.462 | -0.912 and -1.26 | -0.746 and -0.838 | -1.11 and -0.58 | -1.18 and -0.404 | -1.39 and 0.0341 | -0.329 and 0.662 | -1.7 and -0.947 | -0.303 and -0.223 | -0.981 (inactive) and -1.3 (inactive)
C=CCN(Cc1ccccc1)C(=O)C(c1cccs1)N(C(=O)/C=C\C(=O)O)c1c(Cl)cccc1CO (stereo not given) | -0.815 and -1.36 | -0.562 and -1.54 | -0.675 and -0.0599 | -2.79 and -3.53 | -1.74 and -2.71 | -2.4 and -1.88 | -0.321 and -0.229 | -1.51 and -1.93 | -0.482 and -1.57 | 1.02 (inactive) and 0.077 (inactive)
COc1ccc(O[C@H]2C=C[C@@H](c3ccccc3)O[C@@H]2COC(=O)CCC(C)=NO[C@H](C)c2cn([C@H](CO)Cc3ccccc3)nn2)cc1 | 2.33 and 1.58 | -0.0422 and 0.437 | 0.142 and -0.0962 | 0.643 and 0.766 | 0.125 and 0.326 | 0.218 and 0.684 | -1.04 and -0.144 | 0.653 and 0.557 | 0.207 and 0.223 | 0.845 (inactive) and -0.59 (inactive)
C=CCN(CCCC)C(=O)C(c1cccs1)N(CCOCCO)C(=O)/C=C\C(=O)O (stereo not given) | -0.542 and 1.17 | -1.01 and 0.222 | -0.552 and 0.468 | -2.44 and -1.32 | -1.31 and -0.249 | -1.01 and -0.379 | 0.0562 and 0.567 | -0.727 and -0.409 | -0.667 and -0.193 | -0.417 (inactive) and -0.714 (inactive)
COc1ccc(-c2ccc3c(n2)CCCN3CC(O)CN2CCCc3nc(-c4ccc(Br)cc4)ccc32)cc1 (stereo not given) | 1.33 and 1.2 | 0.601 and 0.387 | 0.665 and 0.748 | 0.572 and 0.757 | 0.922 and 0.796 | 0.6 and 0.609 | 1.45 and 0.555 | 1.02 and 0.514 | 0.557 and 0.333 | -0.254 (inactive) and 0.147 (inactive)
C=CC[C@@H](O)c1ccc(OCCO)cc1 | 0.7 and -0.687 | 0.301 and -0.59 | -0.595 and -0.79 | -1.34 and -0.494 | 0.716 and -0.517 | -0.418 and -1.58 | 0.856 and 0.491 | -0.146 and -0.805 | -0.455 and 0.763 | -6.43 (inactive) and -6.38 (inactive)
CC(C)[Si]1(C(C)C)OCc2cc(C3CC3)nc(CCc3ccccc3)c21 | -0.363 and -0.0162 | -0.868 and 0.316 | -0.177 and -0.249 | -0.582 and 0.111 | 0.0259 and 0.303 | -0.329 and 0.0149 | -0.323 and -1.45 | -0.237 and 0.22 | -0.269 and 0.0131 | -0.324 (inactive) and 0.744 (inactive)
COC(=O)C1=C(C)N(Cc2ccccc2)[C@]23O[C@](C(=O)OC)(C(=O)N2[C@@H]1c1ccccc1)[C@H]1CCCC(=O)[C@H]13 | 0.677 and 1.34 | 0.312 and 0.104 | -0.035 and 0.215 | 0.753 and 0.377 | 0.372 and 0.544 | 0.349 and 0.456 | 0.455 and -0.75 | 0.784 and 0.694 | 0.528 and -0.124 | -0.5 (inactive) and 0.264 (inactive)
C=CCN(C(=O)C1N(C(C)(C)CO)C(=O)C2C(C(=O)O)C3C=CC21O3)c1ccc(OC)cc1 (stereo not given) | -2.21 and -2.2 | -1.08 and -1.45 | -0.488 and -0.747 | -1.1 and -1.88 | -2.74 and -3.18 | -2.91 and -2.56 | 0.869 and 0.79 | -2.07 and -3.54 | -1.08 and -2.01 | -2.06 (inactive) and -1.09 (inactive)
C=C[C@H](C)[C@H](O)c1ccc(O)c2ccccc12 | 2.31 and -0.782 | -0.402 and -0.622 | -0.0703 and -0.493 | -0.22 and -0.58 | 0.0456 and 0.32 | -0.671 and 1.31 | -0.145 and 1.39 | -0.494 and 0.152 | -0.0985 and -0.45 | -1 (inactive) and -2.28 (inactive)
C=CCN(C(=O)C1N(C(C)(C)CO)C(=O)C2C(C(=O)O)C3C=CC21O3)C(C)(C)C (stereo not given) | -0.574 and -1.26 | -0.937 and -0.349 | -0.892 and -0.328 | -2.12 and 0.119 | -1.98 and -1.82 | -2.47 and -2.04 | -0.377 and 0.637 | -2.81 and -2.22 | -1.64 and 0.157 | 0.0864 (inactive) and -0.639 (inactive)
CC[C@@H]1C(Sc2ccccc2)C(C(=O)O)[C@H](c2ccc(C)cc2)N1S(=O)(=O)c1ccc(C)cc1 (stereo not given in full) | 1.81 and 0.489 | 1.25 and 1.17 | 0.994 and 0.704 | 1.03 | 0.427 and 0.634 | -0.375 and -0.193 | -0.102 and 0.13 | -0.642 and 0.533 | 0.707 and 0.804 | 0.534 (inactive) and -0.0047 (inactive)
C=CCN(CCCCC)C(=O)C1N(c2c(Cl)cccc2CO)C(=O)C2C(C(=O)O)C3C=CC21O3 (stereo not given) | -1.91 and -0.805 | -0.751 and -1.1 | -0.845 and -0.37 | -1.41 and -1.31 | -2.55 and -0.968 | -2.42 and -2.09 | -1.02 and -0.472 | -1.6 and -1.98 | -2.05 and -1.28 | 0.975 (inactive) and 0.308 (inactive)
COC(=O)c1c2oc(c1C(=O)OC)C(=O)N[C@@H](Cc1ccccc1)Cn1cc(nn1)C1(CCCCC1)NC(=O)N[C@H](CO)CC2 | 2.15 and -0.277 | 1.09 and 0.558 | 0.105 and 0.0367 | 1.01 and 0.223 | 1.38 and 0.484 | 1.41 and 0.184 | 1.53 and 3.28 | 0.956 and 0.506 | 0.462 and -0.0588 | -1.19 (inactive) and -0.739 (inactive)

— PubChem BioAssay
